# Measured values from publication PMC12723454.
# These entries were drawn from the full list. No count for the full screen is at hand. Values without a mark were called inactive.
# B1: HHH_b1_08438_000000177_dldesign_0_cycle1_af2pred_0001 (protein)
# chain: GGSGGSAEEEVEKLIEEAKNNPDKEKAEELLSRALKLADAAGNVDLRSKTMNALFDVLGGSGGSG
# B2: HHH_b1_01197_000000280_dldesign_0_cycle1_af2pred_0001 (protein)
# chain: GGSGGSGKSSEIDKLLNEVLKLGKEEEYLKIMSLKMDYLETGDEEIFKEAKELAKKVIGGSGGSG
# B3: HHH_b2_07220_000000120_dldesign_0_cycle1_af2pred_0001 (protein)
# chain: SGGSEESKKLVEETIKKAKKLVEEGNPLEAKILLRKTLLDLSELGDDEGFSKLSKFLDEIEGGSG
# B4: HHH_b1_00135_000000286_dldesign_0_cycle1_af2pred_0001 (protein)
# chain: SGGSLAVETAKEYLEMVKSYAEEGDKEEAQFFADIIKLLAESENNPELKKIYEEAKKIVEEGGSG
# B5: HHH_b1_08653_000000138_dldesign_0_cycle1_af2pred_0001 (protein)
# chain: GSGGSGASLAAEDILRAMRQFARAGKPEAVRDLAKKGIKIMTEAGRPDEAKRIEEELARLGGSGG
# B6: HHH_b1_02099_000000008_dldesign_0_cycle1_af2pred_0001 (protein)
# chain: SGGSMEELDECARLLNELAHAIEEGNKEKFEELYKKARELIEKLGDEALLKALDELEEAFYGGSG
# B7: ac710d00df0a15e663fb636f306744b3_0001_1_000000013_dldesign_0_cycle1_af2pred_0001 (protein)
# chain: GIRERAREMAKKHGVSDEELQPVIDLVEKMRAEGKSIEEIARELGEKLAETGNKAYACVLEALAE
# Molecular target: Flpp3
# Experiment: yeast display titration
row,Binder,apparent Kd [µM]
1,B1,> 11.6
2,B2,> 5.39
3,B3,> 4.46
4,B4,> 7.9
5,B5,> 134
6,B6,> 0.105
7,B7,> 0.105
